The campaign covered roughly 39,000 compounds. About 3,300 (8.5%) were called active. The full list was thinned out, with actives kept by preference.
Tested on: HepG2
Assay: cytotoxicity call (relative viability < 0.9)
Conditions: 10 µM

SMILES	cytotoxicity call
O=S1(=O)CO[C@@H](c2ccccc2)CN1	inactive
C[C@H]1CN([C@@H](C)CO)C(=O)c2cccc(NC(=O)Nc3ccc(C(F)(F)F)cc3)c2O[C@@H]1CN(C)Cc1ccc(C(F)(F)F)cc1	active
C[C@@](Cc1ccc(O)c(O)c1)(NN)C(=O)O	active
CCC[C@@H](O)C#Cc1cnc2c(c1)C(=O)N([C@H](C)CO)C[C@H](C)[C@H](CN(C)S(=O)(=O)c1cccc(F)c1)O2	inactive
COc1ccc(CN(C)C[C@@H]2OCCCC[C@@H](C)Oc3ccc(NC(=O)c4ccncc4)cc3C(=O)N([C@@H](C)CO)C[C@H]2C)cc1	inactive
Nc1nc(/C(=N/O)C(=O)N[C@@H]2C(=O)N3C(C(=O)O)=C(/C=C4\CCN([C@@H]5CCNC5)C4=O)CS[C@H]23)ns1	inactive
C[C@H]1CCCCO[C@H](CN(C)Cc2ccc(C(F)(F)F)cc2)[C@@H](C)CN([C@@H](C)CO)C(=O)c2cc(NC(=O)Cc3ccccc3)ccc2O1	active
CCCNC(=O)N(C)C[C@@H]1Oc2cc(-c3ccccc3F)ccc2S(=O)(=O)N([C@@H](C)CO)C[C@@H]1C	inactive
COc1ccc(CN(C)C[C@H]2OCCCC[C@@H](C)Oc3ccc(NC(=O)Nc4ccc(F)cc4)cc3C(=O)N([C@@H](C)CO)C[C@H]2C)cc1	inactive
NC(=S)Nc1ccncc1	inactive
CCOC(=O)CN(C#N)c1nc(C)cc(C)n1	inactive
C=CCOC(=O)[C@H]1[C@@H]2C(=O)O[C@@H](c3ccccc3)[C@@H](c3ccccc3)N2[C@@H](c2ccc(OCCOC(=O)[C@H]3C[C@H]4C(=O)N[C@@H](CCCC[N+](C)(C)C)C(=O)N4[C@H]3c3ccc(O)cc3)cc2)[C@]12C(=O)Nc1ccc(I)cc12	inactive
COc1ccc(NC(=O)N(C)C[C@H]2Oc3c(NS(C)(=O)=O)cccc3C(=O)N([C@H](C)CO)C[C@H]2C)cc1	inactive
C[C@@H]1CN([C@@H](C)CO)C(=O)c2cc(NC(=O)CCCN(C)C)ccc2O[C@@H]1CN(C)Cc1ccc(C(=O)O)cc1	inactive
CC(C)N(CCCNC(=O)Nc1ccc(C(C)(C)C)cc1)C[C@H]1O[C@@H](n2cnc3c(N)ncnc32)[C@@H](O)[C@H]1O	inactive
C[C@H]1CN([C@@H](C)CO)C(=O)c2cc(NC(=O)Cn3cnnn3)ccc2O[C@@H]1CN(C)S(=O)(=O)c1cn(C)cn1	inactive
CCCN(CCC)C(=O)C(CCC(=O)O)NC(=O)c1ccccc1 (stereo not drawn)	inactive
C[C@@H]1CCCCO[C@@H](CN(C)Cc2ccc(C(=O)O)cc2)[C@H](C)CN([C@H](C)CO)C(=O)c2cc(NC(=O)c3ccccc3)ccc2O1	inactive
C[C@@H]1CN([C@H](C)CO)C(=O)c2c(c3ccccc3n2C)-c2ccccc2CO[C@H]1CN(C)C(=O)[C@H](C)c1ccccc1	inactive
C[C@@H]1CN([C@@H](C)CO)C(=O)c2cc(NC(=O)CCN3CCOCC3)ccc2O[C@@H]1CN(C)Cc1ccncc1	inactive
C[C@@H]1CN([C@@H](C)CO)C(=O)c2c(c3ccccc3n2C)-c2ccccc2CO[C@@H]1CN(C)C(=O)c1cc(Cl)cc(Cl)c1	active
CC(C)(C)[S@@](=O)N1Cc2cc(C(=O)NCC(F)(F)F)nc(-c3cccc(-c4cccc(F)c4)c3)c2[C@H]1CCO	inactive
COC(=O)c1c2oc(c1C(=O)OC)C(=O)N[C@@H](Cc1ccccc1)Cn1cc(nn1)CNC(=O)[C@@H](Cc1ccccc1)NC(=O)N[C@@H](CO)CC2	inactive

SMILES	cytotoxicity call
C[C@@H]1CCCCO[C@H](CN(C)Cc2ccccc2)[C@H](C)CN([C@H](C)CO)C(=O)c2cc(NS(=O)(=O)c3ccc(F)cc3)ccc2O1	inactive
COc1ccc(NC(=O)Nc2ccc3c(c2)C(=O)N([C@@H](C)CO)C[C@@H](C)[C@@H](CN(C)Cc2ccccc2)OCCCC[C@@H](C)O3)cc1	active
Cc1nc(-c2ccc(Cl)cc2)c(-c2ccccc2)s1	active
C[C@H](CO)N1C[C@H](C)[C@H](CN(C)Cc2ccc(Cl)c(Cl)c2)Oc2ccc(NC(=O)Cc3ccccc3)cc2CC1=O	inactive
COc1ccc(S(=O)(=O)Nc2ccc3c(c2)C(=O)N([C@H](C)CO)C[C@H](C)[C@@H](CN(C)S(=O)(=O)c2ccccc2)O3)cc1	inactive
C[C@H](CO)N1C[C@H](C)[C@H](CN(C)S(=O)(=O)c2ccc(F)cc2)Oc2ccc(NS(=O)(=O)c3ccccc3)cc2C1=O	inactive
C[C@@H]1CCCCO[C@@H](CN(C)C)[C@H](C)CN([C@H](C)CO)C(=O)c2cc(NC(=O)Nc3ccc(C(F)(F)F)cc3)ccc2O1	inactive
C[C@@H]1CN([C@H](C)CO)C(=O)c2cccc(NC(=O)C3CCCCC3)c2O[C@@H]1CN(C)S(=O)(=O)c1cn(C)cn1	inactive
C[C@H](CO)N1C[C@H](C)[C@@H](CN(C)C(=O)Nc2cccc3ccccc23)Oc2ccc(NC(=O)Cc3ccccc3)cc2CC1=O	inactive
COc1ccc(-c2cn3cc(C(=O)NCC(N)=O)nc3c(=O)n2CC2CC2)c(F)c1	inactive
C[C@@H]1CN([C@@H](C)CO)C(=O)Cc2cc(NC(=O)Nc3ccc(C(F)(F)F)cc3)ccc2O[C@@H]1CN(C)Cc1ccc(C(=O)O)cc1	inactive
CCS(=O)(=O)NCC[C@@H]1CC[C@H](NC(=O)Cc2ccccn2)[C@@H](CO)O1	inactive
CC(C)=CCCC(C)=CCO	active
O=C(Cc1nn[nH]n1)NS(=O)(=O)c1ccccc1	inactive
C[C@@H]1CN([C@H](C)CO)C(=O)c2cccc(NC(=O)Nc3ccc4c(c3)OCO4)c2O[C@H]1CN(C)Cc1ccc(C(F)(F)F)cc1	active
C[C@H](CO)N1C[C@H](C)[C@@H](CN(C)Cc2ccc(C(F)(F)F)cc2)OCCCC[C@H](C)Oc2ccc(NS(=O)(=O)c3cccs3)cc2C1=O	inactive
C[C@@H]1CN([C@@H](C)CO)C(=O)c2cccc(NS(=O)(=O)c3cn(C)cn3)c2O[C@@H]1CN(C)C(=O)Nc1ccc2c(c1)OCO2	inactive
OC[C@@H]1CCCO1	inactive
C[C@@H]1CCCCO[C@@H](CN(C)S(=O)(=O)c2cccs2)[C@@H](C)CN([C@H](C)CO)C(=O)c2cc(NC(=O)CCC(F)(F)F)ccc2O1	inactive
CC1=C(C)C(=O)C(CCCCCCCCCC[P+](c2ccccc2)(c2ccccc2)c2ccccc2)=CC1=O	active
Cc1ccc(S(=O)(=O)Nc2ccc3c(c2)C(=O)N([C@H](C)CO)C[C@H](C)[C@@H](CN(C)S(=O)(=O)c2ccc(F)cc2)OCCCC[C@H](C)O3)cc1	inactive
COc1ccc(NC(=O)N(C)C[C@@H]2Oc3ccc(NC(=O)CCCCCC(=O)Nc4ccccc4N)cc3C(=O)N([C@H](C)CO)C[C@H]2C)cc1	inactive
Nc1nc(=O)c2nc(CNc3ccc(C(=O)NC(CCC(=O)O)C(=O)O)cc3)cnc2[nH]1 (stereo not drawn)	inactive

SMILES	cytotoxicity call
C[C@H](CO)N1C[C@H](C)[C@H](CN(C)Cc2ccc(-c3ccccc3)cc2)Oc2ccc(NC(=O)Nc3ccc(F)cc3)cc2C1=O	inactive
COc1ccc(S(=O)(=O)N(C)C[C@H]2Oc3ccc(NC(=O)Cc4ccccc4)cc3CC(=O)N([C@H](C)CO)C[C@@H]2C)cc1	inactive
CN(C)CC#Cc1ccc([C@H]2[C@@H](CO)N3CCCCN(C(=O)CN(C)C)C[C@@H]23)cc1	inactive
O=C(C[C@@H]1C[C@@H]2c3cc(NC(=O)NC4CCCC4)ccc3O[C@@H]2[C@H](CO)O1)NCc1ccc(Oc2ccccc2)cc1	inactive
Cc1ccc(S(=O)(=O)N(C)C[C@H]2Oc3ccc(NC(=O)Nc4cccc5ccccc45)cc3CC(=O)N([C@@H](C)CO)C[C@H]2C)cc1	inactive
C[C@H](CO)N1C[C@H](C)[C@@H](CN(C)CC2CCCCC2)OCCCC[C@H](C)Oc2ccc(NS(=O)(=O)c3ccc(F)cc3)cc2C1=O	inactive
C[C@@H]1CN([C@@H](C)CO)C(=O)c2cc(NC(=O)Cc3cn(C)c4ccccc34)ccc2O[C@H]1CN(C)S(=O)(=O)c1cn(C)cn1	inactive
Cc1c2oc3c(C)ccc(C(=O)N[C@@H]4C(=O)N[C@H](C(C)C)C(=O)N5CCC[C@H]5C(=O)N(C)CC(=O)N(C)[C@@H](C(C)C)C(=O)O[C@@H]4C)c3nc-2c(C(=O)N[C@@H]2C(=O)N[C@H](C(C)C)C(=O)N3CCC[C@H]3C(=O)N(C)CC(=O)N(C)[C@@H](C(C)C)C(=O)O[C@@H]2C)c(N)c1=O	active
CS(=O)(=O)CCNCc1nc(-c2ccc3ncnc(Nc4ccc(OCc5cccc(F)c5)c(Cl)c4)c3c2)cs1	inactive
O=C(Nc1ccccc1)Nc1ccc(Nc2ccccc2)cc1	active
N[C@@H](CCO)c1cccc(Cl)c1	inactive
C[C@H](CO)N1C[C@H](C)[C@H](CN(C)C(=O)c2ccccc2)OCCCC[C@H](C)Oc2ccc(NC(=O)c3ccccc3)cc2C1=O	inactive
C[C@@H]1CCCCO[C@H](CN(C)Cc2ccccc2)[C@H](C)CN([C@@H](C)CO)C(=O)c2cc(NC(=O)NC3CCCCC3)ccc2O1	active
C[C@H]1CN([C@@H](C)CO)C(=O)c2cc(NC(=O)C3CCCCC3)ccc2O[C@H]1CN(C)C(=O)Nc1ccc(C(F)(F)F)cc1	inactive
COCC#Cc1ccc2c(c1)O[C@@H](CN(C)C(=O)Nc1ccc(OC)cc1)[C@H](C)CN([C@@H](C)CO)S2(=O)=O	inactive
CC(C)NC(=O)N(C)C[C@H]1Oc2c(NS(=O)(=O)c3ccc(F)cc3)cccc2C(=O)N([C@H](C)CO)C[C@@H]1C	inactive
C[C@H](CO)N1C[C@H](C)[C@@H](CN(C)S(=O)(=O)c2ccc(F)cc2)Oc2c(NC(=O)c3cnccn3)cccc2C1=O	inactive
C[C@@H]1CCCCO[C@@H](CN(C)CC2CCCCC2)[C@H](C)CN([C@H](C)CO)C(=O)c2cc(NC(=O)Nc3ccc4c(c3)OCO4)ccc2O1	inactive
C[C@H](CO)N1C[C@H](C)[C@@H](CN(C)C(=O)C2CCCCC2)Oc2cc(Br)ccc2S1(=O)=O	inactive
O=C(N[C@H](c1ccc2ccccc2n1)c1cccs1)C1CCN(Cc2cccc(C(F)(F)F)c2)CC1	inactive
COCCN1C[C@H]2[C@@H](OC)CCN(S(=O)(=O)c3cn(C)cn3)[C@H]2C1	inactive
C[C@H]1CN([C@@H](C)CO)C(=O)c2cccc(NS(=O)(=O)c3cccs3)c2O[C@@H]1CN(C)C(=O)Nc1cccc2ccccc12	active
